Source: PubChem
APEX1 inh: APE1 (human) endonuclease inhibition. P27695. recombinant APE1, TAMRA/BHQ-2 abasic DNA cleavage fluorescence. Potency, µM (doses to about 65.8 µM), usual class: inhibitors. hit rate 0.35% among 350,000. AID 2517; also: nearly all actives have a fitted effect of over 55% in size
Target sequence (P27695 whole entry, looked up): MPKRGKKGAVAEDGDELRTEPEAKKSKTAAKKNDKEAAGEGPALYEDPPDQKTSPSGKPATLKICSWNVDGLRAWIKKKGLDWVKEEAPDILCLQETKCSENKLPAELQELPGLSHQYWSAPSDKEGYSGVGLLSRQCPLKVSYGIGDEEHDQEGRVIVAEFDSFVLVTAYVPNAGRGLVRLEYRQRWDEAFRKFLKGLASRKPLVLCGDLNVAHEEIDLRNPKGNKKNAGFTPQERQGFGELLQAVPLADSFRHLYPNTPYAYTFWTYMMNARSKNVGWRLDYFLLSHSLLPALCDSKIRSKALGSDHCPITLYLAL
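Kinetic fluorescence read (525 ex/598 em nm, three reads 60 s apart) of AP-site incision; signal = third minus first read. Enzyme 0.75 nM, dual-labelled THF duplex 50 nM, compound preincubation 15 min RT.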
PI5P4K alpha inh: PI5P4K alpha (human) kinase inhibition; hit rate 1.2% among 330,000; AID 652105; max response, %; P48426; PI5P4Kalpha enzyme, ADP-Glo luminescence, 60 min; stronger effect = lower value; active = max response of -50% or lower; inconclusive = between -30% and -50%; inactive = -30% or higher; also: value at the top dose of about 77 µM
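Enzyme plus substrate dispensed, test compounds pinned in, then ATP (5 microM final) added. After 60 min at RT, ADP-Glo reagent 1 for 45 min and reagent 2 for 30 min preceded luminescence imaging.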
RECQ1 helicase: RECQ1 (human) helicase inhibition; AID 2549; P46063; RECQ1 DNA unwinding, red fluorescence kinetic read; Potency, µM (titrated, usually from 57.3 µM), usual class: inhibitors; hit rate 0.54% among 240,000; also: nearly all actives have a fitted effect of over 30% in size
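50 nM RECQ1T1 preincubated 15 min with compound in Tris pH 8.0 buffer with MgCl2, DTT, Tween-20 and 2.5 ug/ml poly(dI-dC); started with 200 nM TAMRA/BHQ-2 forked duplex and 2 mM ATP. Unwinding read as fluorescence (525/598 nm), two reads 2 h apart.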
KAT2A inh: GCN5L2 (KAT2A) acetyltransferase inhibition. Q92830. GCN5L2 HAT assay, ThioGlo1 CoA-SH fluorescence. Potency, µM (top dose mostly 58.9 µM), usual class: inhibitors. hit rate 0.21% among 390,000. AID 504327
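Compounds, pin-transferred from DMSO stocks, meet 20nM GCN5L2 for 15 min before the reaction begins with H3(1-25) peptide (75uM) and acetyl-CoA (70uM). Thiol-reactive ThioGlo1 reports CoA release over 20 min at room temperature.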
FEN1 inh: human FEN1 inhibition; P39748; Recombinant FEN1 flap cleavage, fluorescence, 15 min; Potency, µM (titrated, usually from 114 µM), actives largely listed as inhibitors; hit rate 0.35% among 390,000; AID 588795; also: nearly all actives have a fitted effect of over 65% in size
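Potency values derive from four-parameter Hill fits of normalized qHTS data. The reaction used 10 nM FEN1 preincubated 15 min at room temperature with compound, then 50 nM DNA substrate, read at 0 and 15 min.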
BLM helicase inh: blocks DNA unwinding by human BLM helicase | hit rate 0.2% among 350,000 | Potency, µM (doses to about 56.1 µM), actives largely listed as inhibitors | AID 2528 | P54132 | recombinant BLM DNA unwinding, fluorescence dequenching; also: nearly all actives have a fitted effect of over 35% in size
Large screens that a line does not name were inactive. Rows were chosen to be rich in hits. Some 1.5% of all compounds tested hit in one or more screens of this group. Unless noted, calls follow the shape of the dose curve; as a rule, active = well fitted curve in the direction sought with a large enough effect; inconclusive = small, poorly fitted or top-dose-only effect, or another doubt; inactive = no such curve, though single readings can be large; an effect the other way counts as inactive or inconclusive.

CS(=O)(=O)Nc1cccc(-c2cn3c(n2)SCC3)c1	FEN1 inh 20µM (no result: RECQ1 helicase)
CC1(C)CC2C1CC[C@]1(C)CCC3C(C(=O)O)CC(=O)O[C@]32C1 (stereo partly drawn)	KAT2A inh 7.9µM (no result: PI5P4K alpha inh, FEN1 inh)
Cc1ccc(S(=O)(=O)N2CCc3nc(COc4ccccc4)c4c(c3C2)CO[C@@H](C)C4)cc1	none (no result: PI5P4K alpha inh, KAT2A inh, FEN1 inh)
CCCCc1nc2c(c3c1C[C@H](C)OC3)CN(C(=O)C1CC1)CC2	none (no result: PI5P4K alpha inh, KAT2A inh, FEN1 inh)
CN(C)c1ccc(/C=C/c2ccnc3ccc(N)cc23)cc1	none (no result: APEX1 inh, PI5P4K alpha inh, RECQ1 helicase, KAT2A inh, BLM helicase inh)
COc1cc(OC)c2c(-c3ccccc3)cc(=O)oc2c1C(CC(=O)N1CCCC1)c1ccc(N(C)C)cc1 (stereo not drawn)	none (no result: PI5P4K alpha inh, KAT2A inh)
CC[C@H](C)[C@H](NC(=O)[C@H](CC(C)C)NC(=O)[C@H](CC(N)=O)NC(=O)[C@@H](NC(=O)[C@@H](N)Cc1ccc(O)cc1)[C@@H](C)CC)C(=O)N[C@@H](Cc1ccc(O)cc1)C(=O)N[C@@H](CCCN=C(N)N)C(=O)N[C@@H](CC(C)C)C(=O)N[C@@H](CCCN=C(N)N)C(=O)N[C@@H](Cc1ccc(O)cc1)C(N)=O	none (no result: PI5P4K alpha inh, FEN1 inh)
CC(=O)N[C@H]1CSSC[C@@H](C(=O)N2CCC[C@H]2C(=O)N2CCC[C@H]2C(=O)N[C@@H](CCCCN)C(=O)N[C@@H](CC(=O)O)C(N)=O)NC(=O)CNC(=O)[C@H](Cc2c[nH]c3ccccc23)NC(=O)[C@H](CCCNC(=N)N)NC(=O)[C@@H](Cc2ccc3ccccc3c2)NC(=O)[C@H](Cc2cnc[nH]2)NC(=O)[C@H](CCC(=O)O)NC1=O	none (no result: PI5P4K alpha inh, FEN1 inh)
CCOC(=O)C(C)Oc1cccc2c(=O)n(CC(=O)Nc3ccc4c(c3)OCCO4)ccc12 (stereo not drawn)	none
CC(C)Cn1c(=S)[nH]c2cc(C(=O)O)ccc2c1=O	PI5P4K alpha inh -59
Cc1ccc(NC(=O)c2cc3c(s2)CCCC3)cc1	none
CCCC1(C)C(C#N)(C#N)C1(C#N)C#N	none (no result: APEX1 inh, PI5P4K alpha inh, RECQ1 helicase, FEN1 inh, BLM helicase inh)
NC(=S)N=Nc1ccc(NN=C(N)N)cc1	PI5P4K alpha inh -84, KAT2A inh inconclusive, FEN1 inh 50µM (no result: RECQ1 helicase)
N#CN=C1SCCS1	PI5P4K alpha inh -54.0
CN(C)[C@@H]1C(=O)C(C(=O)NCN2CCCC2)=C(O)[C@@]2(O)C(=O)C3=C(O)c4c(O)cccc4[C@@](C)(O)C3C[C@@H]12 (stereo partly drawn)	APEX1 inh 7.9µM (no result: PI5P4K alpha inh, RECQ1 helicase, KAT2A inh, FEN1 inh, BLM helicase inh)
CCCCc1nc2c(c3c1C[C@H](C)OC3)CN(S(=O)(=O)CCCC)CC2	none (no result: PI5P4K alpha inh, KAT2A inh, FEN1 inh)
COc1cc(OC)cc(C(=O)N(Cc2cc3cc(C)ccc3[nH]c2=O)C(C)C)c1	none
C=CCSc1nnc(-c2nnc(SCC=C)n2-c2ccccc2)n1-c1ccccc1	KAT2A inh 32µM
COc1cc(-c2oc3ccc(C)cc3c(=O)c2O)cc(OC)c1OC	none (no result: APEX1 inh, PI5P4K alpha inh, RECQ1 helicase)
COc1ccc2c(c1)CCC2=O	none (no result: APEX1 inh, PI5P4K alpha inh, RECQ1 helicase, KAT2A inh, BLM helicase inh)
N#Cc1cc2c(OCC(O)CN3CCN(C(c4ccccc4)c4ccccc4)CC3)cccc2[nH]1 (stereo not drawn)	none (no result: PI5P4K alpha inh, FEN1 inh, BLM helicase inh)
COCCOC(=O)c1[nH]c2c(c1C)C(=O)CC(c1ccccc1)C2 (stereo not drawn)	none
Cc1ccccc1Nc1nc(N)nc(COC(=O)c2ccccc2)n1	none
COc1ccc2c(C)nc(Nc3nc(C)c(C)c(=O)[nH]3)nc2c1	FEN1 inh 45µM (no result: PI5P4K alpha inh)
Cc1cc(C=Nc2ccc(/C=C/c3ccnc4ccccc34)cc2)ccc1N(C)C	none (no result: APEX1 inh, PI5P4K alpha inh, RECQ1 helicase, KAT2A inh, BLM helicase inh)
O=c1[nH]c(/C=C/c2ccc([N+](=O)[O-])cc2)c([N+](=O)[O-])c(=O)[nH]1	PI5P4K alpha inh -66 (no result: RECQ1 helicase)
COc1cc(/C=C2\SC(N)=NC2=O)cc(Cl)c1O	PI5P4K alpha inh -76.4 (no result: RECQ1 helicase)
CCOC(=O)c1[nH]c2c(c1C)C(=O)CC(c1ccco1)C2 (stereo not drawn)	APEX1 inh inconclusive, PI5P4K alpha inh -68, RECQ1 helicase inconclusive, FEN1 inh inconclusive
O=C1/C(=C/c2ccccn2)SC(=S)N1Nc1ncc(C(F)(F)F)cc1Cl	PI5P4K alpha inh -66 (no result: APEX1 inh, RECQ1 helicase, KAT2A inh, BLM helicase inh)
Cc1cc(C)n(-c2nc(NC(C)C)nc(NC(C)(C)C)n2)n1	none (no result: APEX1 inh, PI5P4K alpha inh, RECQ1 helicase, KAT2A inh, BLM helicase inh)
C/C=C(\C)NNC(=O)Cc1ccc(OC)cc1	none (no result: APEX1 inh, PI5P4K alpha inh, RECQ1 helicase, KAT2A inh, BLM helicase inh)
